The results in this text go back to PubChem BioAssay (Tox21).

The nature of test [1]: Human pregnane X receptor (PXR) small molecule agonists, qHTS cell viability counter screen (AID 1346977). Note: nearly all actives have a fitted effect of over 50% in size. Note: potency is the fitted concentration of half-maximal effect. A digest of the protocol:
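HepG2 cells stably carrying the PXR-Luc reporter are cultured with 5% charcoal-stripped FBS and treated with compounds for 24hr. CellTiter-Fluor is added at 23hr and fluorescence is read after 1hr.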
(In qHTS, concentration-response curves come from the screen itself.)

Test [2] is described as follows: Caspase-3/7 induction in HepG2 cells by small molecules, qHTS assay (AID 1346978). Note: nearly all actives have a fitted effect of over 15% in size. The procedure, abridged: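 Wild-type HepG2 cells (2,000/well) were settled 5 h at 37 C, 5% CO2, then exposed to compounds in DMSO for 17 h. Caspase-3/7 activity was read by luminescence 30 min after adding Caspase-Glo 3/7 reagent at room temperature.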
Test [3] in a line: Caspase-3/7 induction in CHO-K1 cells by small molecules, qHTS cell viability counter screen (AID 1346979). Note: nearly all actives have a fitted effect of over 35% in size. Note: potency is the fitted concentration of half-maximal effect. A digest of the protocol:
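Seeding: 1,500 CHO-K1 cells/well. Rest: 5hr, 37C. Treatment: compounds in DMSO, 16hr. Read: CellTiter-Fluor, 1hr, fluorescence.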

The nature of test [4]: Caspase-3/7 induction in CHO-K1 cells by small molecules, qHTS assay (AID 1346980). Note: nearly all actives have a fitted effect of over 15% in size. A digest of the protocol:
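Wild-type cells were seeded at 1,500 per well and settled 5 hr at 37 C, 5% CO2, then exposed to DMSO-dissolved compounds for 17 hr. Caspase-Glo 3/7 reagent was added, and luminescence was read after 30min at room temperature.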

Test [5] can be described thus: Caspase-3/7 induction in HepG2 cells by small molecules, qHTS cell viability counter screen (AID 1346981). For activity change, negative = cytotoxicity: series mostly up to about 92 µM. Note: nearly all actives have a fitted effect of over 30% in size. Note: potency is the fitted concentration of half-maximal effect. The procedure, abridged:
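Wild-type HepG2 cells, 2,000/well, settled 5 hr at 37 C, 5% CO2 before compound addition. Viability read by CellTiter-Fluor fluorescence, reagent added after 16 hr compound exposure, then 1 hr at 37C, in the same wells as the caspase read.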

The target of test [6] is Nuclear receptor subfamily 1 group I member 2 (Homo sapiens) (UniProt O75469). The experiment in a line: Human pregnane X receptor (PXR) small molecule agonists, qHTS assay (AID 1346982). Note: nearly all actives have a fitted effect of over 35% in size. Note: potency is the fitted concentration of half-maximal effect. The procedure, abridged: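 PXR-Luc HepG2 reporter cells (CYP3A4-driven luciferase) in 5% charcoal-stripped FBS medium, plated 5 h before compound addition, then treated 24 h at 37C. Luciferase read by ONE-Glo luminescence after 30 min at room temperature.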
Chain of Nuclear receptor subfamily 1 group I member 2 (Homo sapiens) (O75469 whole entry, looked up): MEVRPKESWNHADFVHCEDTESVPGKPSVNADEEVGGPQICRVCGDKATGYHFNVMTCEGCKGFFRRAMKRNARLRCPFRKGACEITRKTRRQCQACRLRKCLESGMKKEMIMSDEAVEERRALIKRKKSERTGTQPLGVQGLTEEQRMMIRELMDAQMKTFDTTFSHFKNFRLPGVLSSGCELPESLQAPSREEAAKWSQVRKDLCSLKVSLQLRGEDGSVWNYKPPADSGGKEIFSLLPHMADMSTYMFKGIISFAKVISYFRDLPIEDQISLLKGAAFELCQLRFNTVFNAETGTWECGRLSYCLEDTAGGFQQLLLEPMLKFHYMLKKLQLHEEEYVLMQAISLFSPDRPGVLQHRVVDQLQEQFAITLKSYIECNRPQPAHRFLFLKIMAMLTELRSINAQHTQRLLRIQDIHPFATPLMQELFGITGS

A number with no mark means an inactive call. Results filed as inconclusive are left out. The source made the active and inactive calls. Calls come from the whole dose curve; as a rule, active = well fitted curve in the direction sought with a large enough effect in the repeat runs; inconclusive = weak or mixed curves; inactive = no such curve, though single readings can be large; an effect the other way counts as inactive or inconclusive.
% is set by controls: 0 for no effect and ±100 for the full control effect.

In the case of `CCCn1cnc2c1c(=O)n(CCCCC(C)=O)c(=O)n2C`, the Potency result in test [1], in test [2], in test [3], in test [4], in test [5] and in test [6] was “inactive” in each case.

As for `C=C(C)C(=O)OCCOCC`, the Potency entry in test [1], in test [2], in test [3], in test [4], in test [5] and in test [6] was “inactive” each time.

In the case of `C[C@@H]1C[C@H]2O[C@@]3(O[C@@H]2C(C)(C)O)[C@H](O)[C@@]2(C)[C@@H]4CC[C@H]5C(C)(C)[C@@H](O[C@@H]6OC[C@@H](O)[C@H](O)[C@H]6O)CC[C@@]56C[C@@]46CC[C@]2(C)[C@@H]13`, the Potency entry in test [1], in test [2], in test [3], in test [4] and in test [5] was “inactive” in each case.

For the compound `CCN(CC)c1ccc(C(=C2C=CC(=[N+](CC)CC)C=C2)c2cc(S(=O)(=O)O)ccc2S(=O)(=O)[O-])cc1`, the Potency is 15 µM (active) in test [1], 26.6 µM (active) in test [3] and 23.7 µM (active) in test [5]. The Potency result in test [2], in test [4] and in test [6] was “inactive” each time.

For `O=C(O)C1(C(=O)O)CCC1.[NH2-].[NH2-].[Pt+2]`, the Potency result in test [1], in test [2], in test [3], in test [4], in test [5] and in test [6] was “inactive” each time.

Turning to `CCNc1cc(O)ccc1C`, the Potency result in test [1], in test [2], in test [4] and in test [5] was “inactive” in each case. Moreover, the Potency in test [3] was 60.4 µM (active); in test [6] it was 48 µM (active).

Take `CCCCC(=O)OCC(=O)[C@H]1[C@H](C)C[C@H]2[C@@H]3C[C@H](F)C4=CC(=O)C=C[C@]4(C)[C@@]3(F)[C@@H](O)C[C@@]21C`: the Potency result in test [1], in test [2], in test [3], in test [4] and in test [5] was “inactive” throughout. Besides, the Potency in test [6] is 9.44 µM (active).

`COc1cc(Cl)c(OC)cc1N`: the Potency result in test [1], in test [2], in test [3], in test [4] and in test [5] was “inactive” in each case. For the same compound, the Potency in test [6] is 48.6 µM (active).

As to `O=S(=O)(Oc1ccc(Cl)cc1)c1ccccc1`, the Potency entry in test [1], in test [2], in test [3], in test [4] and in test [5] was “inactive” in each case. Besides, in test [6], the Potency was 54.5 µM (active).

Turning to `CCCCC(CC)CN1C(=O)C2C3C=CC(C3)C2C1=O` (centres undefined), the Potency result in test [1], in test [2], in test [3], in test [4] and in test [5] was “inactive” throughout. Besides, in test [6], the Potency is 27.3 µM (active).

In the case of `CCCCC(CC)COC(=O)COc1ccc(Cl)cc1Cl` (centres undefined), the Potency entry in test [1], in test [2], in test [3], in test [4], in test [5] and in test [6] was “inactive” in each case.

With `CCC(C)c1cc(C(C)(C)C)c(O)c(C(C)(C)C)c1` (centres undefined), the Potency result in test [1], in test [2], in test [3], in test [4] and in test [5] was “inactive” throughout. Besides, the Potency in test [6] was 47.6 µM (active).

Turning to `CC(C)O.CC(C)O.CCOC(=O)/C=C(\C)O.CCOC(=O)/C=C(\C)O.[Ti]`, the Potency entry in test [1], in test [2], in test [3], in test [4] and in test [5] was “inactive” throughout.

On to `C[N+]1(C)CCC(OC(=O)C(O)(c2ccccc2)C2CCCC2)C1` (centres undefined), for which the Potency entry in test [1], in test [2], in test [3], in test [4], in test [5] and in test [6] was “inactive” in each case.

On to `O=C1CCC(=O)O1`, for which the Potency result in test [1], in test [2], in test [3], in test [4], in test [5] and in test [6] was “inactive” throughout.

In the case of `CCOC(=O)C(=O)CCc1ccccc1`, the Potency entry in test [1], in test [2], in test [3], in test [4], in test [5] and in test [6] was “inactive” each time.

On to `CC1=CCCC(C)(C)C12CCC(C)O2` (centres undefined), for which the Potency result in test [1], in test [2], in test [3], in test [4] and in test [5] was “inactive” in each case. Further, the Potency in test [6] is 54.5 µM (active).

As to `CCCCCCCN`, the Potency entry in test [1], in test [2], in test [3], in test [4], in test [5] and in test [6] was “inactive” throughout.

Regarding `O=C(NCCO[N+](=O)[O-])c1cccnc1`, the Potency entry in test [1], in test [2], in test [3], in test [4] and in test [5] was “inactive” in each case.

Consider `CCCCO`, for which the Potency result in test [1], in test [2], in test [3], in test [4] and in test [5] was “inactive” throughout.

For the compound `CCC(C)O` (centres undefined), the Potency result in test [1], in test [2], in test [3], in test [4] and in test [5] was “inactive” each time.

For `NCC(=O)O`, the activity change, negative = cytotoxicity in test [1] was 14.5% [at 19 µM]; in test [3], 7.68% [at 19 µM]; in test [5], 4.32% [at 19 µM]. In addition, the caspase activation in test [2] was -0.745% [at 19 µM]. In addition, the caspase-3/7 activation in test [4] is -1.83% [at 19 µM].

Consider `CC(=O)[O][Al]`, for which the Potency entry in test [1], in test [2], in test [3], in test [4] and in test [5] was “inactive” in each case.

On to `NS(=O)(=O)c1ccc(N2CCCCS2(=O)=O)cc1`, for which the Potency entry in test [1], in test [2], in test [3], in test [4], in test [5] and in test [6] was “inactive” each time.

Regarding `CCOC(=O)C(F)(F)F`, the Potency result in test [1], in test [2], in test [3], in test [4], in test [5] and in test [6] was “inactive” throughout.

As for `Cc1cc(N)c2cc(NC(=O)Nc3ccc4nc(C)cc(N)c4c3)ccc2n1`, the Potency entry in test [1], in test [2], in test [3], in test [4] and in test [5] was “inactive” throughout.

On to `O=C(O)c1ccccc1Cl`, for which the Potency result in test [1], in test [2], in test [3], in test [4], in test [5] and in test [6] was “inactive” in each case.

On to `CC(C)Cc1ccc(C(C)C(=O)OCc2ccccn2)cc1` (centres undefined), for which the Potency result in test [1], in test [2], in test [3], in test [4], in test [5] and in test [6] was “inactive” each time.

Turning to `C/C(=C(\CCOP(=O)(O)O)SC(=O)c1ccccc1)N(C=O)Cc1cnc(C)nc1N`, the figures for the activity change, negative = cytotoxicity in test [1], in test [3] and in test [5] were 10.5% [at 8.39 µM], 2.5% [at 8.39 µM] and 6.79% [at 8.39 µM], respectively. Besides, the caspase activation in test [2] was 0.0207% [at 8.39 µM]. Further, the caspase-3/7 activation in test [4] was -0.786% [at 8.39 µM].

`CCN(CC)CCNC(=O)c1cc(Br)c(N)cc1OC`: the Potency result in test [1], in test [2], in test [3], in test [4], in test [5] and in test [6] was “inactive” throughout.

For the compound `O=C(OCCc1ccccc1)c1ccccc1`, the Potency entry in test [1], in test [2], in test [3], in test [4], in test [5] and in test [6] was “inactive” each time.

As for `CC(=O)c1cccc([N+](=O)[O-])c1`, the Potency entry in test [1], in test [2], in test [3], in test [4], in test [5] and in test [6] was “inactive” in each case.

In the case of `Cc1ccc(C(C)OC(=O)C2(C)CCC(C(=O)O)C2(C)C)cc1` (centres undefined), the Potency entry in test [1], in test [2], in test [3], in test [4], in test [5] and in test [6] was “inactive” each time.
